The record followed here is PubChem BioAssay (EPA / NIEHS).

Experiment [1] in a line: ATG_E_Box_CIS: Attagene CIS-FACTORIAL HepG2 Assay for human Enhancer Box (E-box) (AID 2282936). To be noted: HepG2 E-box cis-reporter transcription, actives raise or lower the signal. An outline of the steps: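 DMSO served as negative control and baseline for bidirectional fitting. Human hepatoma HepG2 cells, transiently transfected with cis-reporter constructs, were dosed 24 h; reporter mRNA read by RT-PCR and capillary electrophoresis.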

Experiment [2] in a line: ATG_M_61_CIS: Attagene CIS-FACTORIAL HepG2 Assay for M61 Transcription Factor (Internal Marker) (AID 2282937). The following applies: HepG2 Attagene CIS-FACTORIAL M61 internal marker reporter; actives raise or lower the signal. An outline of the steps:
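This endpoint serves as an internal background control within a multiplexed HepG2 cis-reporter panel. Cells are exposed for 24 h; reporter mRNA is amplified, fluorescently labelled and sized by capillary electrophoresis, with DMSO as negative control.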

A short description of experiment [3]: ATG_EGR_CIS: Attagene CIS-FACTORIAL HepG2 Assay for human Early Growth Response 1 (EGR1) (AID 2282938). The following applies: HepG2 Attagene CIS-FACTORIAL EGR reporter mRNA; actives raise or lower the signal. An outline of the steps: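 HepG2, transient MRTU transfection (cis promoters), 24 h compound. RNA → RT (oligo-dT) → PCR → 6-FAM labelling → HpaI cut → CE fluorescence. Bidirectional fit, DMSO baseline.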

Experiment [4] can be described thus: ATG_M_19_CIS: Attagene CIS-FACTORIAL HepG2 Assay for M19 Transcription Factor (Internal Marker) (AID 2282939). The following applies: HepG2 Attagene CIS-FACTORIAL M19 internal marker reporter; actives raise or lower the signal. An outline of the steps: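 Signals come from fluorescence of labelled reporter-specific PCR fragments resolved by capillary electrophoresis, following 24 h treatment of HepG2 cells transfected with cis-promoter reporter units; activity was fitted in both directions relative to DMSO.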

The nature of experiment [5]: ATG_ERE_CIS: Attagene CIS-FACTORIAL HepG2 Assay for Estrogen Response Element (ERE) (AID 2282940). The following applies: HepG2 ERE cis-reporter, Attagene RNA transcript; actives raise or lower the signal. An outline of the steps:
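Fluorescence of capillary-separated, FAM-labelled reporter cDNA fragments indicates reporter mRNA levels in HepG2 cells exposed to chemicals for 24 h. Transient transfection with cis-regulated units; data fitted in both directions against DMSO.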

Experiment [6] can be described thus: ATG_Ets_CIS: Attagene CIS-FACTORIAL HepG2 Assay for human Erythroblast Transformation Specific (ETS) (AID 2282941). To be noted: HepG2 ETS cis-reporter transcription, actives raise or lower the signal. An outline of the steps:
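Steps: transfect HepG2 with multiple reporter units; treat compound 24 h; isolate RNA, DNase-treat, reverse-transcribe; PCR-amplify, label with 6-FAM, digest with HpaI; separate by capillary electrophoresis. Activity fitted both directions versus DMSO.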

In experiment [7] the target is Hepatocyte nuclear factor 3-beta (Homo sapiens) (UniProt Q9Y261). Put plainly: ATG_FoxA2_CIS: Attagene CIS-FACTORIAL HepG2 Assay for human Forkhead box A2 (FOXA2) (AID 2282942). To be noted: HepG2 cis-reporter transcription factor activity, 24 h; actives raise or lower the signal. An outline of the steps:
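Cells: HepG2, transient multiplex reporter transfection. Exposure 24 h. Detection: reporter-specific RT-PCR, fluorescent labelling, restriction digest, capillary electrophoresis. Analysis: bidirectional curve fit, DMSO as negative control.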

Experiment [8] can be described thus: ATG_FoxO_CIS: Attagene CIS-FACTORIAL HepG2 Assay for human Forkhead box O (FoxO) (AID 2282943). To be noted: HepG2 Attagene cis-reporter, FoxO element, mRNA; actives raise or lower the signal. An outline of the steps: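 HepG2, transient MRTU transfection (cis element, endogenous TFs). Dose 24 h. TriZol RNA → oligo(dT) RT → PCR → 6-FAM primer extension → HpaI cut → CE. Gain/loss vs DMSO.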

A short description of experiment [9]: ATG_GLI_CIS: Attagene CIS-FACTORIAL HepG2 Assay for human Zinc Finger Protein GLI1 (AID 2282945). The following applies: HepG2, Attagene cis-factorial reporter mRNA, GLI element; actives raise or lower the signal. An outline of the steps:
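Bidirectional curve fits relative to DMSO, using reporter mRNA levels from RT-PCR plus capillary electrophoresis. Cells were HepG2 transiently carrying cis-regulated reporter constructs, harvested 24 h after dosing.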

A short description of experiment [10]: ATG_GRE_CIS: Attagene CIS-FACTORIAL HepG2 Assay for human Glucocorticoid Response Elements (GRE) (AID 2282947). To be noted: HepG2 GRE cis-reporter, Attagene multiplex mRNA; actives raise or lower the signal. An outline of the steps: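 Assay uses human hepatoma HepG2 cells transfected with cis-promoter reporter units, exposed 24 h. mRNA from reporters detected by RT-PCR plus capillary electrophoresis; DMSO serves as negative control and baseline.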

Experiment [11] is described as follows: ATG_M_32_CIS: Attagene CIS-FACTORIAL HepG2 Assay for M32 Transcription Factor (Internal Marker) (AID 2282949).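 Also: background control marker of the multiplexed CIS panel rather than a real target.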 To be noted: HepG2 Attagene cis-factorial M32 reporter, mRNA; actives raise or lower the signal. An outline of the steps: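 Internal background marker read-out: RT-PCR/capillary electrophoresis fluorescence of reporter transcripts from transiently transfected HepG2 cells after 24 h chemical exposure. Activity fitted bidirectionally relative to DMSO negative control.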

Experiment [12] can be described thus: ATG_M_06_CIS: Attagene CIS-FACTORIAL HepG2 Assay for M06 Transcription Factor (Internal Marker) (AID 2282950). To be noted: HepG2 Attagene CIS-FACTORIAL M06 internal marker reporter; actives raise or lower the signal. An outline of the steps: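 HepG2 liver cells, 24 h exposure. Reporter transcripts from transfected cis-element constructs quantified by RT-PCR/capillary electrophoresis fluorescence. Bidirectional curve fit against DMSO.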

Experiment [13] has as its target Hypoxia-inducible factor 1-alpha (Homo sapiens) (UniProt Q16665). Put plainly: ATG_HIF1a_CIS: Attagene CIS-FACTORIAL HepG2 Assay for human Hypoxia Inducible Factor 1 (HIF1A) (AID 2282951). To be noted: HepG2 Attagene cis-factorial HIF1a reporter transcription; actives raise or lower the signal. An outline of the steps:
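HepG2, transient cis-reporter library, 24 h dosing. RNA → RT (oligo dT) → PCR → 6-FAM primer extension → HpaI → CE. Bidirectional curve fit vs DMSO.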

Experiment [14] deals with Hepatocyte nuclear factor 6 (Homo sapiens) (UniProt Q9UBC0). Put plainly: ATG_HNF6_CIS: Attagene CIS-FACTORIAL HepG2 Assay for human Hepatocyte Nuclear Factor 6 (HNF6) (AID 2282952). To be noted: HepG2 Attagene cis-factorial HNF6 reporter transcription; actives raise or lower the signal. An outline of the steps:
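Cells are HepG2 carrying transiently transfected cis-promoter reporter units. Treatment lasts 24 h, after which reporter transcripts are reverse-transcribed, amplified, FAM-labelled and sized by capillary electrophoresis. DMSO serves as baseline.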

The target in experiment [15] is Heat shock factor protein 1 (Homo sapiens) (UniProt Q00613). Nature of the experiment: ATG_HSE_CIS: Attagene CIS-FACTORIAL HepG2 Assay for human Heat Shock Transcription Factor 1 (HSE) (AID 2282953). To be noted: HepG2 HSE cis-reporter, Attagene RNA transcription; actives raise or lower the signal. An outline of the steps: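 Endogenous transcription factor activity captured via cis-promoter reporter units transfected into HepG2; treatment lasted 24 h. Fluorescence intensity of reporter fragments analysed with bidirectional curve fitting, DMSO baseline.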
Chain of Heat shock factor protein 1 (Homo sapiens) (Q00613 whole entry, looked up, the tested form may be a part): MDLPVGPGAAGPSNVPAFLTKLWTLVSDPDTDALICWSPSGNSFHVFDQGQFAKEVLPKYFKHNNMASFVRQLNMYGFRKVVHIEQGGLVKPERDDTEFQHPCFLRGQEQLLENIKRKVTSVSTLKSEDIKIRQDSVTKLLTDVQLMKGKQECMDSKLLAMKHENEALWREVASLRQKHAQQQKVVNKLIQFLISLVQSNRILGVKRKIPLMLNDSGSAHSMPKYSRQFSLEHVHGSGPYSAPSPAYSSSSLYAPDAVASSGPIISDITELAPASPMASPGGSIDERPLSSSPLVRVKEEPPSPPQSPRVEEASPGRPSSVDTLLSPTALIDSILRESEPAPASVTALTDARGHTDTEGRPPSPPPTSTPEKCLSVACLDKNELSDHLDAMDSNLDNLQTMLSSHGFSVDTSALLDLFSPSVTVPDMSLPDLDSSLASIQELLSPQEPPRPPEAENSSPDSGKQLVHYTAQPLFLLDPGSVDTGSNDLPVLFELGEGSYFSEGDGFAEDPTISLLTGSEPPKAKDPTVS

Experiment [16] is described as follows: ATG_MRE_CIS: Attagene CIS-FACTORIAL HepG2 Assay for human Metal Responsive Element (MRE) (AID 2282954). To be noted: HepG2 MRE cis-reporter transcription, Attagene multiplex; actives raise or lower the signal. An outline of the steps: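 After a 24 h chemical exposure, transiently transfected HepG2 cells yield RNA whose reporter sequences are amplified, FAM-labelled and sized by capillary electrophoresis. Curves are fitted bidirectionally relative to DMSO.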

A short description of experiment [17]: ATG_PBREM_CIS: Attagene CIS-FACTORIAL HepG2 Assay for human Phenobarbital-responsive Enhancer Module (PBREM) (AID 2282955). The following applies: HepG2 PBREM cis-reporter, Attagene multiplexed transcription; actives raise or lower the signal. An outline of the steps:
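HepG2, transient MRTU transfection, 24 h dosing; RNA → oligo(dT) RT → PCR → 6-FAM extension → HpaI → CE. Bidirectional fit vs DMSO.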

The nature of experiment [18]: ATG_GATA_CIS: Attagene CIS-FACTORIAL HepG2 Assay for human GATA Binding Protein (AID 2282944). To be noted: HepG2 GATA cis-element reporter, Attagene multiplex mRNA; actives raise or lower the signal. An outline of the steps:
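After transfecting HepG2 cells with multiple cis-regulated reporter units, chemicals are dosed for 24 h; isolated RNA undergoes RT-PCR and fluorescent labeling before capillary electrophoresis, with activity expressed against DMSO.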

Experiment [19] can be described thus: ATG_ISRE_CIS: Attagene CIS-FACTORIAL HepG2 Assay for human Interferon Regulatory Factor 1 (IRF1) binding to an Interferon-Stimulated Response Element (ISRE) (AID 2282948). The following applies: HepG2 ISRE cis-reporter (Attagene), mRNA transcription readout; actives raise or lower the signal. An outline of the steps:
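Transfected HepG2 (multiple reporter transcription units, cis elements) dosed 24 h. RNA → oligo(dT) RT → PCR → 6-FAM primer extension → HpaI → CE. DMSO = negative control/baseline.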

Experiment [20] has as its target Bile acid receptor (Homo sapiens) (UniProt Q96RI1). Put plainly: ATG_IR1_CIS: Attagene CIS-FACTORIAL HepG2 Assay for human Nuclear Receptor Subfamily 1 Group H Member 4 (NR1H4), IR1 submotif (AID 2282946). To be noted: IR1 reporter transcription, actives raise or lower the signal. An outline of the steps:
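Cells (human HepG2) carry transiently transfected cis-promoter reporter transcription units. Compounds are incubated 24 h, total RNA is reverse-transcribed and amplified, and labelled fragments are resolved by capillary electrophoresis. Curves use DMSO as baseline.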

Calls of active or inactive are those of the source. The calls were made as follows: active = hit-call score of the fitted dose curve at least 0.9, where 1 is the maximum; inactive = score below 0.9.

Chain of Hepatocyte nuclear factor 6 (Homo sapiens) (Q9UBC0 whole entry, looked up): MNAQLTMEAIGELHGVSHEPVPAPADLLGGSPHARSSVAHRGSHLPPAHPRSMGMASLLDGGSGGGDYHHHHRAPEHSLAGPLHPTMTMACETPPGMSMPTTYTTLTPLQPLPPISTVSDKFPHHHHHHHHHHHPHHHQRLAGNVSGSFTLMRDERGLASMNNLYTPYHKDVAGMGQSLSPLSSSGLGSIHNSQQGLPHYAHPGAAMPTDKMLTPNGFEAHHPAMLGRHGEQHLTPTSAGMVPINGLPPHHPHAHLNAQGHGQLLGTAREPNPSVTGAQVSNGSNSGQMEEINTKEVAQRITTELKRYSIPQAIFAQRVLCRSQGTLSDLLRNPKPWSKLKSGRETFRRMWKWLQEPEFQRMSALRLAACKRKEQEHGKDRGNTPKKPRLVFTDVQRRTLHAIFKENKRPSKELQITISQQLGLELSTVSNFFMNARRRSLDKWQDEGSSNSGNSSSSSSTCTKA
Chain of Hepatocyte nuclear factor 3-beta (Homo sapiens) (Q9Y261 whole entry, looked up): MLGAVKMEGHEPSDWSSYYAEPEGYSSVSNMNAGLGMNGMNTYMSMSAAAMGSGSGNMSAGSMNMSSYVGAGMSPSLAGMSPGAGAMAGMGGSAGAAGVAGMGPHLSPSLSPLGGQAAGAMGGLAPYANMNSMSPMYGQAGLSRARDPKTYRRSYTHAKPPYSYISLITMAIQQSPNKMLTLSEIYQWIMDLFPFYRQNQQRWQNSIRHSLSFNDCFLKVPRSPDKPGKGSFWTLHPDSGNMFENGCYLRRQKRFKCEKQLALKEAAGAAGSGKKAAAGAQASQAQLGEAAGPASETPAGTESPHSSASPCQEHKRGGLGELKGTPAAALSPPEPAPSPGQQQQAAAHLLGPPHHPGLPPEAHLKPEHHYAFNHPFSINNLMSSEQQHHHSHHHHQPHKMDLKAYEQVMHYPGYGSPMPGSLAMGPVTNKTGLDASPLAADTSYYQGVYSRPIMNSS
Chain of Hypoxia-inducible factor 1-alpha (Homo sapiens) (Q16665 whole entry, looked up): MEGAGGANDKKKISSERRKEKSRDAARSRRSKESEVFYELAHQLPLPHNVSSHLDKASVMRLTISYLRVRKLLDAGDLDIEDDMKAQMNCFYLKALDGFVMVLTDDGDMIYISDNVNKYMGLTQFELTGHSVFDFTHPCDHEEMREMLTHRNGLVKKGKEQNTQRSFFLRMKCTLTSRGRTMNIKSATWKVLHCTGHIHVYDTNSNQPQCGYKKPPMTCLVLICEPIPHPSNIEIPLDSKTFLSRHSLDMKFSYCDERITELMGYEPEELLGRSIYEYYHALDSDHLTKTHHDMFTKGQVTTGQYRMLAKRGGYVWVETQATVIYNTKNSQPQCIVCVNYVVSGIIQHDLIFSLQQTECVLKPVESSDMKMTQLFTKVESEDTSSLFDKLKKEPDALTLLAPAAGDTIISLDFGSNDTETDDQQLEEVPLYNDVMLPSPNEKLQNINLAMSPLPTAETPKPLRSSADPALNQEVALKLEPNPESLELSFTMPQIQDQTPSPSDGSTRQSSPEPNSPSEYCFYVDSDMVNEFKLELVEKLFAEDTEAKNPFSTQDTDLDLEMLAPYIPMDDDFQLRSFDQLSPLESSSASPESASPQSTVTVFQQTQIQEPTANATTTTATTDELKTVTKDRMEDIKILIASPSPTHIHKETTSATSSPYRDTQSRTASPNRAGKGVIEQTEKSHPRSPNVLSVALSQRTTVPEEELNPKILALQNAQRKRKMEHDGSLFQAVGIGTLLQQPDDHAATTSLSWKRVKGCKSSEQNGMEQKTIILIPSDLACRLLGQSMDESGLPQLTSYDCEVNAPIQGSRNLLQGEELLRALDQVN
Chain of Bile acid receptor (Homo sapiens) (Q96RI1 whole entry, looked up, the tested form may be a part): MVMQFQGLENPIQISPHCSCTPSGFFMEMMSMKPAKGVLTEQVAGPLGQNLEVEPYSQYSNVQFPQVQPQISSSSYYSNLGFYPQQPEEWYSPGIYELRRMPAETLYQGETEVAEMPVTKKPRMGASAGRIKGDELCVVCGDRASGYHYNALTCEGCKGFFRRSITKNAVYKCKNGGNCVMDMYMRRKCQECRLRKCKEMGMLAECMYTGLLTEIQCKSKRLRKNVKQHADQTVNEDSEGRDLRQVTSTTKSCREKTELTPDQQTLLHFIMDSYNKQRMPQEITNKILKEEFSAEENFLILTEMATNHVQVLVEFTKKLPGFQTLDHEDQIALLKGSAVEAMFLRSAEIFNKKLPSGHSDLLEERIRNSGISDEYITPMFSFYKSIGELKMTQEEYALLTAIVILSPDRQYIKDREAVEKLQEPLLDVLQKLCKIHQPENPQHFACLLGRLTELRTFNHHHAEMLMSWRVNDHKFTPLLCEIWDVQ

With `CC(C)(Oc1ccc(C2CC2(Cl)Cl)cc1)C(=O)O` (configuration not stated), the outcome in [1], in [2], in experiment [3], in experiment [4], in [5] and in [6] was inactive. The result in [7], in [8], in experiment [9], in [10], in [11] and in experiment [12] was inactive. Also, the outcome in experiment [13], in experiment [14], in experiment [15], in experiment [16] and in experiment [17] was inactive.

`CCCCCCCC/C=C\CCCCCCCC(=O)OCCO`: the outcome in [1], in experiment [2], in experiment [3], in [4], in experiment [6] and in [7] was inactive. Further, the result in experiment [8], in experiment [18], in experiment [9], in experiment [10], in [19] and in experiment [11] was inactive. The result in experiment [12], in [13], in experiment [14], in experiment [15] and in experiment [16] was inactive.

In general, AC50 refers to the concentration giving half of the maximal activity seen. In the case of `c1ccc(-c2ccccn2)nc1`, the AC50 in experiment [1] was 61.2 µM (active). Moreover, the result in [2], in [3], in experiment [4], in experiment [5], in experiment [6] and in experiment [7] was inactive. The call in experiment [8], in experiment [9], in experiment [10], in experiment [19], in experiment [11] and in experiment [12] was inactive. For the same compound, the outcome in experiment [15] and in [16] was inactive.

As for `CCCCCC/C=C/C=O`, the result in [1], in experiment [2], in experiment [3], in [4], in experiment [6] and in experiment [7] was inactive. Moreover, the call in [8], in [18], in experiment [9], in experiment [10], in [19] and in experiment [11] was inactive. Moreover, the compound was called inactive in experiment [12], in experiment [13], in experiment [16] and in experiment [17].

For `C=C(C)C(=O)OCC(C)C`, the outcome in [1], in experiment [2], in experiment [3], in experiment [4], in experiment [5] and in experiment [6] was inactive. In addition, the result in [7], in experiment [8], in [9], in experiment [19], in [12] and in experiment [13] was inactive. Moreover, the outcome in [14], in [15] and in experiment [16] was inactive.

Turning to `O=C(O)Cc1c(Cl)ccc(Cl)c1Cl`, the outcome in experiment [1], in experiment [2], in experiment [3], in [4], in experiment [5] and in experiment [6] was inactive. Also, the call in experiment [7], in [8], in [9], in [20], in experiment [19] and in [11] was inactive. Also, the result in experiment [12], in experiment [13], in experiment [14], in [15], in experiment [16] and in experiment [17] was inactive.

As to `CCOC(=O)Cc1cccc2ccccc12`, the result in experiment [1], in experiment [2], in experiment [3], in [4], in experiment [6] and in experiment [7] was inactive. In addition, the compound was called inactive in experiment [8], in experiment [18], in [9], in [10], in experiment [19] and in experiment [12]. In addition, the compound was classed as inactive in experiment [13], in [14], in experiment [16] and in experiment [17].

In the case of `C=C(C)C(=O)OCCOc1ccccc1`, the outcome in experiment [1], in [2], in [3], in experiment [4], in [5] and in experiment [6] was inactive. In addition, the result in experiment [7], in experiment [8], in experiment [9], in experiment [10], in experiment [19] and in [11] was inactive. In addition, the result in experiment [12], in experiment [13], in [14], in [15], in experiment [16] and in [17] was inactive.
